Reference: PubChem BioAssay (Tox21)
Records with an inconclusive call do not appear. The source made the active and inactive calls. Unless noted, calls follow the shape of the dose curve; as a rule, active = well fitted curve in the direction sought with a large enough effect in the repeat runs; inconclusive = weak or mixed curves; inactive = no such curve, though single readings can be large; an effect the other way counts as inactive or inconclusive.

What was measured:
[1] = biological target: Thyrotropin receptor (Homo sapiens) (UniProt P16473); test: qHTS assay to identify small molecule agonists of the thyroid stimulating hormone receptor (TSHR) signaling pathway (AID 1224843; calls by dose curve; also: nearly all actives have a fitted effect of over 45% in size)
Chain of Thyrotropin receptor (Homo sapiens) (P16473 whole entry, looked up): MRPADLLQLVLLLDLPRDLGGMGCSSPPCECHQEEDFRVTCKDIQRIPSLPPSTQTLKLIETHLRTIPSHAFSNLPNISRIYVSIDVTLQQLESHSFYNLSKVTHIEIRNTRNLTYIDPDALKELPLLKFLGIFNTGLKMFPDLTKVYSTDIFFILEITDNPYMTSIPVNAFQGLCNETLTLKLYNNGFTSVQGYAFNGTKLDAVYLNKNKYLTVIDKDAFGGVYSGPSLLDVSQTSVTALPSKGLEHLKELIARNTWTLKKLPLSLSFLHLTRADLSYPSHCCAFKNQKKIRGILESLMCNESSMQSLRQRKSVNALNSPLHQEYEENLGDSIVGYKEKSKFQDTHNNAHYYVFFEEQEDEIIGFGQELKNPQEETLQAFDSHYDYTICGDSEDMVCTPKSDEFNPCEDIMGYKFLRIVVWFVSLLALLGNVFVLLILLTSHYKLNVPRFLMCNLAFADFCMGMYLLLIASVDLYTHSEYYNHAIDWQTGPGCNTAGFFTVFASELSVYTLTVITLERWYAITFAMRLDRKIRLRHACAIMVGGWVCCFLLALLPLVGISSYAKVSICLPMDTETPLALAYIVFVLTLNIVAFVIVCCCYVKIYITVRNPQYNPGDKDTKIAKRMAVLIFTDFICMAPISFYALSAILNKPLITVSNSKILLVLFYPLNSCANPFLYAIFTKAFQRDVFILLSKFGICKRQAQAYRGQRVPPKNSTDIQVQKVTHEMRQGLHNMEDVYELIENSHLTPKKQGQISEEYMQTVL
Procedure, shortened: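 Cell line HEK293 with TSHR; density 800/well. Exposure 30 min RT. Readout HTRF cAMP (cAMP-d2/anti-cAMP-cryptate), 1 h RT before reading.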

[2] = qHTS assay to identify small molecule agonists of the hypoxia (HIF-1) signaling pathway - cell viability counter screen (AID 1224844; calls by dose curve; also: nearly all actives have a fitted effect of over 50% in size; also: potency is read from the fitted curve at half-maximal effect)
Procedure, shortened: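 ME-180 HRE-bla cells, 2,000/well, 0.5% dialyzed FBS; 5 hr settle, 17 hr compound at 37C/5% CO2; CCF4-AM reporter read first, then CellTiter-Glo luminescence after 30 min RT.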

[3] = qHTS assay to identify small molecule agonists of H2AX (AID 1224845; active = well fitted activation curve with a large enough effect in the signal ratio in the repeat runs, not every such curve was filed as active; the % refers to the signal ratio)
Procedure, shortened: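 Wild-type CHO-K1 cells plated overnight, then exposed 3 hr at 37C to compounds at 15 concentrations (0.76% DMSO). Lysed, then HTRF anti-pH2AX(S139)-cryptate/anti-H2AX-d2 detection after 24 hr at room temperature; emissions 665 and 620 nm.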

[4] = qHTS assay to identify small molecule agonists of the hypoxia (HIF-1) signaling pathway (AID 1224846; active = well fitted activation curve with a large enough effect in the signal ratio in the repeat runs, not every such curve was filed as active; the % refers to the signal ratio)
Procedure, shortened: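 Cell line: CellSensor HRE-bla ME-180; 2,000 cells/well; 0.5% dialyzed FBS; 5 h preincubation; DMSO compound pin transfer; 17 h, 37C, 5% CO2; CCF4-AM added; bla FRET signal scored for activation.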

[5] = qHTS assay to identify small molecule agonists of H2AX - cell viability counter screen (AID 1224847; calls by dose curve; also: top concentration of the series differs between compounds; nearly all actives have a fitted effect of over 30% in size)
Procedure, shortened: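 Read-out: CellTiter-Glo luminescence, 30 min RT. Cells: wild-type CHO-K1, 1000/well, 10% FBS, plated overnight at 37C. Treatment: 15 concentrations, 3 hr, 37C, 0.76% DMSO.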

[6] = qHTS RealTime-Glo MT Cell Viability Assay in HepG2 cells - 24 hour (AID 1224867); also: nearly all actives have a fitted effect of over 50% in size
Procedure, shortened: (§1)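 Cell number in HepG2 cultures estimated from NanoLuc luminescence generated by metabolic reduction of a prosubstrate by living cells. The homogeneous, nonlytic format allowed repeated reads at 0, 8, 16, 24, 32 and 40 h of compound exposure.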

[7] = qHTS RealTime-Glo MT Cell Viability Assay in HEK293 cells - 32 hour (AID 1224868); also: top concentration of the series differs between compounds; nearly all actives have a fitted effect of over 50% in size
Procedure, shortened: (§2)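 Homogeneous bioluminescent viability format in HEK293 cells (600 cells/well). Following 5 h at 37 C/5% CO2, 23 nL compound was pintooled; the signal was measured repeatedly during 40 h incubation.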

[8] = qHTS RealTime-Glo MT Cell Viability Assay in HepG2 cells - 40 hour (AID 1224870); also: nearly all actives have a fitted effect of over 50% in size
Procedure, shortened: (§3)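 HepG2 cells mixed with RealTime-Glo MT reagents (NanoLuc plus cell-permeant prosubstrate) were seeded at 600 cells/well, incubated 5 h at 37 C/5% CO2, then pinned with compounds in DMSO; nonlytic luminescence tracked viability during 40 h treatment.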

[9] = A CellTox Green Cytotoxicity Assay to monitor cytotoxicity in HEK293 cells - 40 hour (AID 1224871); also: nearly all actives have a fitted effect of over 45% in size
Procedure, shortened: (§4)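 Nonlytic real-time cytotoxicity: HEK293 + CellTox Green reagent plated, 5 h preincubation, pintool compound addition (23 nL in DMSO), 37 C for 40 h, fluorescence measured at successive time points.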

[10] = qHTS RealTime-Glo MT Cell Viability Assay in HEK293 cells - 16 hour (AID 1224872)
Procedure, shortened: as §2

[11] = qHTS RealTime-Glo MT Cell Viability Assay in HepG2 cells - 8 hour (AID 1224873); also: nearly all actives have a fitted effect of over 55% in size
Procedure, shortened: as §3

[12] = qHTS RealTime-Glo MT Cell Viability Assay in HEK293 cells - 40 hour (AID 1224874); conditions: RealTime-Glo luminescence; max response: stronger effect = lower value; also: nearly all actives have a fitted effect of over 50% in size
Procedure, shortened: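 Cells were seeded together with NanoLuc luciferase and a prosubstrate that viable cells reduce to a luciferase substrate. After a 5 h incubation at 37 C/5% CO2, compounds were added and luminescence was measured repeatedly during 40 h of treatment.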

[13] = A CellTox Green Cytotoxicity Assay to monitor cytotoxicity in HEK293 cells - 24 hour (AID 1224875); also: nearly all actives have a fitted effect of over 45% in size
Procedure, shortened: as §4

[14] = qHTS RealTime-Glo MT Cell Viability Assay in HepG2 cells - 32 hour (AID 1224877); also: nearly all actives have a fitted effect of over 55% in size
Procedure, shortened: as §1

[15] = A CellTox Green Cytotoxicity Assay to monitor cytotoxicity in HepG2 cells - 24 hour (AID 1224878); also: nearly all actives have a fitted effect of over 45% in size
Procedure, shortened: (§5)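 Read-out is fluorescence of a cyanine dye excluded from live cells that stains DNA of dead HepG2 cells, with signal proportional to cytotoxicity. Plates were read at 0, 8, 16, 24, 32 and 40 h after compound addition.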

[16] = A CellTox Green Cytotoxicity Assay to monitor cytotoxicity in HepG2 cells - 40 hour (AID 1224879); also: nearly all actives have a fitted effect of over 40% in size
Procedure, shortened: as §5

[17] = qHTS assay to identify small molecule antagonists of the estrogen related receptor (ERR) signaling pathway from Tox21 library (AID 1224848); also: nearly all actives have a fitted effect of over 50% in size; also: potency is read from the fitted curve at half-maximal effect
Procedure, shortened: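 Screening used an ERR reporter line supplied by NTP, exposed for 18 h at 37 C to library compounds delivered in DMSO. Signal was luciferase luminescence developed with ONE-Glo at room temperature for 30 min.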

[18] = qHTS assay to identify small molecule agonists of the estrogen related receptor (ERR) signaling pathway from Tox21 library (AID 1224849; calls by dose curve; also: nearly all actives have a fitted effect of over 15% in size); conditions: ERR reporter cell line, ONE-Glo luciferase, 18 h; at 92.4 µM (top of the series) unless noted
Procedure, shortened: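 ERR cells, 6 h pre-incubation 37 C/5% CO2; cpd in DMSO pinned; 18 h 37 C; ONE-Glo added, 30 min RT; luminescence read. Agonist mode, qHTS.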

[19] = A CellTox Green Cytotoxicity Assay to monitor cytotoxicity in HEK293 cells - 0 hour (AID 1224869); also: nearly all actives have a fitted effect of over 50% in size
Procedure, shortened: as §4

[20] = A CellTox Green Cytotoxicity Assay to monitor cytotoxicity in HepG2 cells - 16 hour (AID 1224876); also: nearly all actives have a fitted effect of over 45% in size
Procedure, shortened: as §5
% is scaled to controls: 0 for no effect and ±100 for the full control effect.

CCC(OCCCOC)OC(C)=O (centres undefined)
inactive: Potency [1] | Potency [2] | Potency [3] | outcome [4] | Potency [5] | Potency [6] | Potency [7] | Potency [8] | Potency [9] | Potency [10] | Potency [11] | max response [12] 3.03% | Potency [13] | Potency [14] | Potency [15] | Potency [16]

CC(CN(C)C)C(C)(O)Cc1ccc(Cl)cc1 (centres undefined)
inactive: Potency [1] | Potency [2] | Potency [3] | outcome [4] | Potency [5] | Potency [17] | activity change, positive = activation [18] 9.4% [at 42.5 µM] | Potency [6] | Potency [7] | Potency [19] | Potency [8] | Potency [9] | Potency [10] | Potency [11] | Potency [13] | Potency [14] | Potency [15] | Potency [16]

C=C1CCC2CC1C2(C)C (centres undefined)
inactive: Potency [1] | Potency [2] | Potency [3] | outcome [4] | Potency [5] | Potency [6] | Potency [7] | Potency [19] | Potency [8] | Potency [10] | Potency [11] | max response [12] 0.0757% | Potency [13] | Potency [20] | Potency [14] | Potency [15] | Potency [16]

CC=C(Cl)Cl
inactive: Potency [1] | Potency [2] | Potency [3] | outcome [4] | Potency [5] | Potency [6] | Potency [7] | Potency [19] | Potency [8] | Potency [10] | Potency [11] | max response [12] 12.6% | Potency [20] | Potency [15] | Potency [16]

COC(=O)C1=C(C)NC(C)=C(C(=O)O[C@@H]2CCCN(Cc3ccccc3)C2)[C@@H]1c1cccc([N+](=O)[O-])c1
active: Potency [17] 23.7 µM
inactive: Potency [1] | Potency [2] | Potency [3] | outcome [4] | Potency [5] | activity change, positive = activation [18] -34.6% [at 42.5 µM] | Potency [6] | Potency [7] | Potency [19] | Potency [11] | max response [12] -29.2% | Potency [13] | Potency [20] | Potency [15] | Potency [16]

NC1[C@H]2CN(c3nc4c(cc3F)c(=O)c(C(=O)O)cn4-c3ccc(F)cc3F)C[C@@H]12 (some centres undefined)
inactive: Potency [1] | Potency [2] | Potency [3] | outcome [4] | Potency [5] | Potency [17] | Potency [6] | Potency [7] | Potency [19] | Potency [8] | Potency [10] | Potency [11] | max response [12] -27.4% | Potency [20] | Potency [14] | Potency [15] | Potency [16]
active: activity change, positive = activation [18] 59.2% [at 42.5 µM]

C[C@H]1C[C@H](O)c2ccsc2S1(=O)=O
inactive: Potency [1] | Potency [2] | Potency [3] | outcome [4] | Potency [5] | Potency [17] | activity change, positive = activation [18] 5.62% [at 42.5 µM] | Potency [6] | Potency [7] | Potency [19] | Potency [8] | Potency [9] | Potency [10] | Potency [11] | max response [12] 2.25% | Potency [13] | Potency [20] | Potency [14] | Potency [15] | Potency [16]

CCCCC(CC)COP(=O)(O)O (centres undefined)
inactive: Potency [1] | Potency [3] | outcome [4] | Potency [5] | Potency [6] | Potency [19] | Potency [8] | Potency [10] | Potency [11] | Potency [20] | Potency [14] | Potency [15] | Potency [16]
active: Potency [2] 12.5 µM
